Consider 40 sequences from the supplement of paper PMC10338343.

± gives the standard deviation.
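Note: 1 nM active piRISC with 0.1 nM target library at 33 °C single turnover.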

For the assay, the system named is MILI (PIWIL2) piRISC loaded with piRNA #1 (26 nt). Put plainly: pre-steady-state target cleavage rate (min^-1); guide: piRNA #1 5'p-UGAGGUAGUAGGUUGUAUAGUAUCCA; MIWI and MILI are mouse PIWI proteins and EfPiwi is from a freshwater sponge; tags in brackets are library labels; higher = faster piRNA-guided slicing of the target. The note with it: auxiliary factor: 500 nM mouse GTSF1. The method, boiled down: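 The pre-steady-state cleavage rate was calculated from a burst-and-steady-state fit. Data came from Cleave-'n-Seq, in which […] transcribed, DNA-blocked target RNA library was mixed with 1 nM active affinity-purified piRISC carrying one synthetic guide, with or without 500 nM GTSF1 partner protein, in HEPES–potassium acetate buffer at 33 °C for 0–8 or 0–960 min. Uncleaved targets were sequenced and normalised to depth and to weakly complementary targets, three trials were pooled, and k3 was capped at 0.0001 min^-1.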
On to GGAGACCUAUGAUUAUAACCUACUACCUCA, for which the “pre-steady-state target cleavage rate” value was 0.00484 ± 0.0026.

As to GGAGUGGAUACUUUACUACCUACUACCUCA, the “pre-steady-state target cleavage rate” value was 0.16 ± 0.01.

On to GGAGACCUUUCUUUACAACCUACUACCUCA, for which the “pre-steady-state target cleavage rate” value came to 0.07 ± 0.012.

Turning to GGAGACCUAUGAAUACAACUUACUACCUCA, the “pre-steady-state target cleavage rate” value was determined as 0.00939 ± 0.003.

Turning to GGAGACGAUACAAUACAACCUACUUCCUCA, the “pre-steady-state target cleavage rate” value came out at 0.126 ± 0.024.

As to GGAGACCUAUCUAUACAACCAACUACCUCA, the “pre-steady-state target cleavage rate” value was found to be 0.00522 ± 0.0024.

Consider GGAGACGAUACUAUAGAACCAACUACCUCA, for which the “pre-steady-state target cleavage rate” value turned out to be 0.00326 ± 0.0028.

In the case of GGAGACCUAUCUAUACAACCUACUAUCCUCA, the “pre-steady-state target cleavage rate” value is 0.193 ± 0.023.

As for GGAGACCUAUCUAUACAACCUACUUCCUCA, the “pre-steady-state target cleavage rate” value was 0.0646 ± 0.012.

With GGAGACCUAACUAAACAACCUACUACCUCA, the “pre-steady-state target cleavage rate” value was 0.0743 ± 0.017.

Turning to GGAGACCAUACUAUAGUACCUACUACCUCA, the “pre-steady-state target cleavage rate” value is 0.149 ± 0.018.

For the sequence GGAGACCUAUGAUAAGCAACCUACUACCUCA, the “pre-steady-state target cleavage rate” value was 0.00516 ± 0.0031.

Consider GGAGACCUUACUAUACAACCUACUUACCUCA, for which the “pre-steady-state target cleavage rate” value came out at 0.158 ± 0.013.

Regarding GGAGUGGAUACAAUACAACCUACUUCCUCA, the “pre-steady-state target cleavage rate” value is 0.00975 ± 0.0031.

GGAGACCUAUCUAUAACAACCUACUACCUCA: the “pre-steady-state target cleavage rate” value is 0.0615 ± 0.012.

With GGAGACCUAUGAUUACAUGCUACUACCUCA, the “pre-steady-state target cleavage rate” value was 0.00366 ± 0.0034.

Take GGAGACCUAUGAUAUCAAGCUACAACCUCA: the “pre-steady-state target cleavage rate” value stood at 0.00699 ± 0.0025.

On to GGAGACCUUUCUAUACAACCAACUACCUCA, for which the “pre-steady-state target cleavage rate” value is 0.00462 ± 0.0029.

As for GGAGACCAUACUAUUCAACCUACUAGCUCA, the “pre-steady-state target cleavage rate” value is 0.11 ± 0.019.

GGAGACCUUACAAUACAACCUACUACGUCA: the “pre-steady-state target cleavage rate” value turned out to be 0.0615 ± 0.009.

Take GGAGACCUAUGUAUUCAACCUACUACGUCA: the “pre-steady-state target cleavage rate” value is 0.00786 ± 0.0022.

In the case of GGAGACCUUACUAUUCAACCUACAACCUCA, the “pre-steady-state target cleavage rate” value is 0.12 ± 0.013.

Turning to GGAGAGGAUUCUAUACAUCCUACUACCUCA, the “pre-steady-state target cleavage rate” value came out at 0.263 ± 0.013.

For the sequence GGAGACCUAUGAUAUGUACCUACAACCUGA, the “pre-steady-state target cleavage rate” value is below 0.0001.

On to GGAGACCUAUGAAUAGAAGCUACUACCUCA, for which the “pre-steady-state target cleavage rate” value worked out at 0.0046 ± 0.0022.

Regarding GGAGACGAUCACUAUACAACCUACUACCUCA, the “pre-steady-state target cleavage rate” value was 0.131 ± 0.019.

In the case of GGAGACCUAUGUAUACAACCUAUCUACCUCA, the “pre-steady-state target cleavage rate” value is 0.0415 ± 0.01.

Take GGAGACCAUACAAUACAACGUACUACCUCA: the “pre-steady-state target cleavage rate” value was 0.0186 ± 0.0044.

With GGAGACCUUACAAUACUACCUACUACCUCA, the “pre-steady-state target cleavage rate” value was 0.114 ± 0.013.

For the sequence GGAGAGGAUAGUUUACAACCUACUACCUCA, the “pre-steady-state target cleavage rate” value was found to be 0.0583 ± 0.0089.

On to GGAGACCUUACUUUUCAACCUACUACCUCA, for which the “pre-steady-state target cleavage rate” value stood at 0.0874 ± 0.01.

With GGAGACCAUACUAAACAACCUACAACCUCA, the “pre-steady-state target cleavage rate” value was determined as 0.117 ± 0.016.

In the case of GGAGACCUAUGAUAUGUUCCUACUUACCUCA, the “pre-steady-state target cleavage rate” value is below 0.0001.

As for GGAGACCUAUCUAAACAACCUAGUACCUCA, the “pre-steady-state target cleavage rate” value was 0.0109 ± 0.0036.

As to GGAGACCUAUGAUAUGUUGCUACUCCCUCA, the “pre-steady-state target cleavage rate” value is below 0.0001.

Regarding GGAGACCUAUGAUUACUACCUACUACCUCA, the “pre-steady-state target cleavage rate” value turned out to be 0.00306 ± 0.0021.

Turning to GGAGACCUUUCUAUAGAACCUACUACCUCA, the “pre-steady-state target cleavage rate” value was 0.0818 ± 0.011.

As for GGAGACCUUACUAUACAACGUACUACCACA, the “pre-steady-state target cleavage rate” value was determined as 0.0216 ± 0.0046.

As for GGAGACCUAUGUAUACAACCUAGUUCCUCA, the “pre-steady-state target cleavage rate” value turned out to be 0.00347 ± 0.003.

On to GGAGACCUAACUUUACAACCUACUAGCUCA, for which the “pre-steady-state target cleavage rate” value was found to be 0.0363 ± 0.017.
